This is part of a sample that, as a whole, favours compounds with a hit. Of some 83,000 tested, about 20% had one in any assay.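 Activity criterion: percent growth below 10, measured after cells in 96-well plates were exposed to a single compound concentration for 48 hours.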 A number with no mark means an inactive call. Active and inactive are the calls of the source.
system: NCI-H460 lung; test: NCI-60 one-dose screen, 48 h (100 = growth as untreated, 0 = no growth, -100 = all killed); details: 10 µM unless noted

**Q.** How did the growth turn out when `O=C1NC(=O)C(=Cc2cn(Cc3cn(Cc4ccc(Cl)cc4Cl)nn3)c3ccccc23)C(=O)N1` was run?
**A.** 51.7%

**Q.** With `CN1CCN(Cc2ccc(C(=O)Nc3cncc(C#Cc4cnc(N)c5ccccc45)c3)cc2C(F)(F)F)CC1` as the compound, how does the growth read?
**A.** -80.8% (active)

**Q.** How did the growth turn out when `COc1ccc(C2C3=C(COC3=O)N(CCO)c3cc4c(cc32)OCCO4)cc1` (centres undefined) was run?
**A.** 77.4%

**Q.** Which growth does the source give for `O=C(Nc1ccc(I)cc1F)c1cc(Cl)ccc1O` here?
**A.** 4% (active)

**Q.** `NCCOc1ccccc1/C=C1\c2ccccc2-c2ccc([N+](=O)[O-])cc21` was tested. Which growth did it give?
**A.** -85.1% (active)

**Q.** `O=c1oc2ccc(I)cc2c(=O)n1-c1ccc(Cl)cc1F` was tested. Which growth did it give?
**A.** 3.56% (active)

**Q.** With `COc1cc(/C=C2\CN(C)C/C(=C\c3cc(CN4CCOCC4)c(O)c(OC)c3)C2=O)cc(CN2CCOCC2)c1O` as the compound, how does the growth read?
**A.** 15.2%

**Q.** With `CCOC(=O)c1sc(-c2ccc(OS(=O)(=O)C[C@]34CCC(CC3=O)C4(C)C)c(C=O)c2)nc1C` as the compound, how does the growth read?
**A.** -1.32% (active)

**Q.** `COc1ccc(/C=C2/SC(=O)N(CC(=O)N3CCN(c4cc5c(cc4F)c(=O)c(C(=O)O)cn5C4CC4)CC3)C2=O)cc1` was tested. Which growth did it give?
**A.** 103%

**Q.** Which growth does the source give for `COc1ccc(C)c2sc(N(Cc3cccnc3)C(=O)c3ccc(C#N)cc3)nc12` here?
**A.** -24.4% (active)

**Q.** Which growth does the source give for `NC(=O)CSc1nc(-c2ccc(F)cc2)cc(-c2ccco2)n1` here?
**A.** 110%

**Q.** How did the growth turn out when `CC(=O)c1ccc(Nc2nc(NCCO)nc(Nc3ccc(Cl)cc3)n2)cc1` was run?
**A.** 93.6%

**Q.** How did the growth turn out when `O=c1c2cc(F)cc(Cl)c2sc2c(Cl)nc3ccccc3c12` was run?
**A.** 100%

**Q.** Which growth does the source give for `O=Cc1cc2ccccc2nc1Nc1nccs1` here?
**A.** 61.8%

**Q.** For `CC1=NCC2NC(=O)NC(C)=C12` (centres undefined), which growth is on record?
**A.** 101%

**Q.** For `COc1ccc(CCN2C(=O)CCSC2=S)cc1OC`, which growth is on record?
**A.** 102%

**Q.** For `CCOC(=O)c1sc(-c2ccc(OS(=O)(=O)c3ccccc3[N+](=O)[O-])c(C=O)c2)nc1C`, which growth is on record?
**A.** 91.2%

**Q.** Which growth does the source give for `Cc1cccc(NC(=O)c2sc3nc4c(cc3c2N)CCCC4)c1C` here?
**A.** 6.76% (active)

**Q.** With `COc1cc(C(=O)NN=C2c3ccccc3-c3ccccc32)cc(OC)c1OC` as the compound, how does the growth read?
**A.** 11.2%

**Q.** For `Nc1ccc(-n2c(=O)oc3ccc(Cl)cc3c2=O)c(Cl)c1`, which growth is on record?
**A.** 2.28% (active)

**Q.** Which growth does the source give for `O=C(Nc1ccc(-c2nc3cc4ccccc4cc3[nH]2)cc1)c1cccc(Br)c1` here?
**A.** 6.74% (active)

**Q.** Which growth does the source give for `CCOC(=O)CSc1c(-c2ccccc2)c2cc(Cl)ccc2[nH]c1=O` here?
**A.** 101%

**Q.** `O=C(NCc1ccco1)C1CN(c2ccc(Cl)cc2)N(c2ccc(Cl)cc2)C1=O` (centres undefined) was tested. Which growth did it give?
**A.** 14.4%

**Q.** `O=C(Nc1ncc(Cc2cccc(C(F)(F)F)c2)s1)C1COc2ccccc2O1` (centres undefined) was tested. Which growth did it give?
**A.** 97.7%

**Q.** How did the growth turn out when `COc1ccc(-n2c(C(O)c3ccccc3)nn(CN3CCOCC3)c2=S)cc1` (centres undefined) was run?
**A.** 111%

**Q.** Which growth does the source give for `Fc1ccc(Oc2ccc(Nc3ncnc4onc(-c5ccccc5)c34)cc2)cc1` here?
**A.** 102%

**Q.** With `Cc1ccc(N=NC2C(=O)N(c3ccc(Cl)cc3)N(c3ccc(Cl)cc3)C2=O)cc1` as the compound, how does the growth read?
**A.** 99.8%

**Q.** How did the growth turn out when `Nc1nc(Nc2cccc(F)c2)nc2ccccc12` was run?
**A.** 31.6%

**Q.** Which growth does the source give for `O=C(Nc1ccc(Br)cc1F)c1cc(F)ccc1O` here?
**A.** 3.38% (active)

**Q.** With `Nc1ccc(C2c3ccccc3Oc3ccccc32)cc1` as the compound, how does the growth read?
**A.** 108%

**Q.** With `COc1ccc(/C=C/C(=O)c2ccc3cc(OC)c(OC)cc3c2)cc1OC` as the compound, how does the growth read?
**A.** 40.7%

**Q.** How did the growth turn out when `CN(C)c1ccc(N=Cc2ccc(N3CCOCC3)cc2)cc1` was run?
**A.** 92.3%

**Q.** `CC(=O)c1ccc(NC(=O)Nc2ccc(S(=O)(=O)Nc3ccc(Cl)nn3)cc2)cc1` was tested. Which growth did it give?
**A.** 109%

**Q.** How did the growth turn out when `CCC(C)(C)C(=O)O[C@H]1C[C@@H](C)C=C2C=C[C@H](C)[C@H](CC[C@@H]3CC=CC(=O)O3)[C@H]21` was run?
**A.** 101%

**Q.** For `COC(=O)[C@H]1CCCN1C(=O)[C@H]1CCCN1C(=O)[C@H](Cc1c[nH]c2ccccc12)NC(=S)Nc1cc(C(F)(F)F)cc(C(F)(F)F)c1`, which growth is on record?
**A.** 22.1%

**Q.** How did the growth turn out when `NCCOc1ncccc1/C=C1\c2ccccc2-c2ccc([N+](=O)[O-])cc21` was run?
**A.** -46.1% (active)

**Q.** `CC(C)C[C@H](C(=O)N[C@H](C(N)=O)C(C)C)N1CC=CCN(OCc2ccccc2)S1(=O)=O` was tested. Which growth did it give?
**A.** 110% [2.5 µM]

**Q.** With `COc1ccc(N)c(-c2cc3c(c4c2[nH]c2ccc(OC)cc24)CCCC3)c1` as the compound, how does the growth read?
**A.** 83.1%

**Q.** Which growth does the source give for `COc1ccc(-c2nc(-c3ccccn3)c(-c3ccccn3)n2CC(C)C)cc1OC1CCCC1` here?
**A.** 5.25% (active)

Source: PubChem BioAssay (NCI)
